Screening results (PubChem)
Jurkat NFkB inh: inhibitors of the PMA/ionomycin-induced NF-kB reporter in Jurkat cells; PMA/ionomycin-induced NF-kB luciferase reporter, luminescence; inhibition, % at 4 µM; 330,000 tested, 0.53% active; AID 435003; in the data active means inhibition above about 50%
HIF activator: HIF pathway transcriptional activation; U2OS HRE-luciferase reporter, luminescence; normalized: DMSO 0%, desferrioxamine 100%; AID 1910; 300,000 tested, 0.32% active; activation, % at 7.5 µM (by protocol);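 active means mean activation of at least 10% of the iron chelator positive control signal, with at least half of replicates also reaching 10%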
697 NFkB inh: inhibitors of the PMA/ionomycin-induced NF-kB reporter in 697 B cells. inhibition, % at 4 µM. 330,000 tested, 0.33% active. 697 B-cell NF-kB luciferase reporter, 16 h; in the data active means inhibition above about 35%
CFTR F508del cor: correctors of CFTR F508del function in bronchial epithelial cells | CFBE cells, YFP halide quenching; stimulated with forskolin plus potentiator P3; % fluorescence drop versus neutral controls | activity (quench increase), % at 7.58 µM | 350,000 tested, 0.36% active | AID 720511;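 active means mean added fluorescence quench of at least 8% versus neutral control, with both replicates also reaching 8%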;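 further: cells transiently co-express mutant CFTR-F508del with the halide-sensitive YFP; corrector assay measuring rescue of mutant channel to the surface after 24 h compound exposure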
697 NFkB conf: lowers PMA/ionomycin-induced NF-kB signal in 697 B cells; 2,000 tested, 35% active; shares compounds with 697 NFkB inh; inhibition, % at 4 µM; 697 B-cell NF-kB luciferase, 16 h; AID 449746; in the data active means inhibition mostly above about 28%, no sharp cut-off; inactive means mostly below about 22%
Large screens that a line does not name were inactive (follow-up assays come after a bar, where shown). A selection: hits, their analogues and other compounds. The true share with any hit is near 0.93%.

O=[N+]([O-])c1ccccc1NC(=S)N/N=C/c1ccc(O)c(O)c1	none | 697 NFkB conf inactive
COc1ccccc1C(=O)NC(=S)Nc1cccnc1Cl	none | 697 NFkB conf inactive
O=C(C=Cc1cccc(O)c1)c1ccccc1O	none (no result: Jurkat NFkB inh, HIF activator, 697 NFkB inh)
O=Cc1cc2cc3c(cc2nc1Cl)OCCO3	none (no result: CFTR F508del cor)
C[C@@H]1CCCCO[C@H](CN(C)C)[C@@H](C)CN([C@@H](C)CO)C(=O)c2cc(NS(=O)(=O)c3cccs3)ccc2O1	none (no result: Jurkat NFkB inh, HIF activator, 697 NFkB inh)
CC(=O)N=c1sccn1CC(=O)c1ccc([N+](=O)[O-])cc1	697 NFkB inh 35.8 (no result: CFTR F508del cor) | 697 NFkB conf inactive
CC1CN(S(=O)(=O)c2ccc(C(=O)Nc3nc(-c4cc5ccccc5o4)cs3)cc2)CC(C)O1 (stereo not drawn)	697 NFkB inh 74.2 | 697 NFkB conf 51.4
COc1ccc(OC)c(S(=O)(=O)Nc2ccc(-c3ccc4nncn4n3)cc2)c1	697 NFkB inh 35.2 | 697 NFkB conf inactive
CN(C)c1ccc(/C=C(\C#N)c2ccccn2)cc1	none (no result: CFTR F508del cor) | 697 NFkB conf inactive
CCC(=O)Nc1nonc1-c1nc2ccccc2n1Cc1ccccc1	none (no result: CFTR F508del cor)
Cc1ccc(-c2nc(C(=O)NCC3CCCO3)cc3c2[nH]c2ccccc23)cc1 (stereo not drawn)	697 NFkB inh 39 | 697 NFkB conf 36
Cc1ccc(NS(=O)(=O)c2cccc(C(=O)O)c2)cc1S(=O)(=O)N1CCOCC1	none (no result: CFTR F508del cor)
Cc1c(CC(=O)NCCCC(=O)O)c(=O)oc2cc3c(cc12)CCC(C)(C)O3	697 NFkB inh 52 | 697 NFkB conf 51
O=C(O)c1ccc(N/N=C/c2cc3cc4c(cc3nc2Cl)OCCO4)cc1	none | 697 NFkB conf inactive
O=C(Nc1cc(C(=O)N2CCCC2)ccc1N1CCCC1)c1ccccc1F	697 NFkB inh 44 (no result: CFTR F508del cor) | 697 NFkB conf inactive
Clc1ccc(-c2nc3n(n2)Cc2ccccc2-3)cc1	none (no result: CFTR F508del cor) | 697 NFkB conf inactive
CNC(=S)Nc1ccc(OC)c(OC)c1	none (no result: CFTR F508del cor)
C=C(C)[C@@H]1CCC2(C(=O)O)CC[C@]3(C)[C@H](CC[C@@H]4[C@@]5(C)CCC(=O)C(C)(C)[C@@H]5CC[C@]43C)[C@@H]12 (stereo partly drawn)	697 NFkB inh 80 | 697 NFkB conf 61
Cc1ccc(NS(=O)(=O)c2ccc(Br)s2)cc1S(=O)(=O)N1CCOCC1	697 NFkB inh 46 | 697 NFkB conf inactive
COc1ccccc1N1CCN(c2cc(N3CCCC3)nc(C)n2)CC1	none (no result: HIF activator, CFTR F508del cor)
c1ccc(-c2nc3cc4ccccc4cc3[nH]2)nc1	none (no result: CFTR F508del cor) | 697 NFkB conf inactive
CN1CCN(C(=O)C2=C[C@H](C(C)(C)C)C[C@H](OCc3ccc(CO)cc3)O2)CC1	none (no result: Jurkat NFkB inh, HIF activator, 697 NFkB inh)
O=C(C1CCC1)N1[C@H](CO)[C@@H](c2ccccc2)C12CN(CCC(F)(F)F)C2	none (no result: Jurkat NFkB inh, HIF activator, 697 NFkB inh)
CC(=O)NC12CC3CC(C1)CC(C(=O)OCC(=O)Nc1ncc(Cl)c(C)c1Cl)(C3)C2	none (no result: CFTR F508del cor)
Cc1ccccc1-c1nnc(SCC(=O)Nc2cccc(C)c2C)o1	697 NFkB inh 37 (no result: CFTR F508del cor) | 697 NFkB conf inactive
C[C@H](CO)N1C[C@H](C)[C@H](CN(C)C(=O)Cc2ccncc2)Oc2cc(C#CC3(O)CCCC3)ccc2S1(=O)=O	none (no result: Jurkat NFkB inh, HIF activator, 697 NFkB inh)
C=CCn1c(N2CCOCC2)nc2c1c(=O)[nH]c(=O)n2C	none
C[C@@H]1CN([C@H](C)CO)S(=O)(=O)c2ccc(C#CC3CC3)cc2O[C@H]1CN(C)C(=O)c1ccccn1	none (no result: Jurkat NFkB inh, HIF activator, 697 NFkB inh)
CCCN1C[C@@H](C)[C@H](OC)CN(C)C(=O)c2cc(NC(=O)C3CC3)ccc2OC[C@@H]1C	none (no result: Jurkat NFkB inh, HIF activator, 697 NFkB inh)
CC(=O)c1c(C(C)=O)c(C)n(-c2cccc([N+](=O)[O-])c2)c1C	697 NFkB inh 36 (no result: CFTR F508del cor) | 697 NFkB conf inactive
COc1ccc(/C=C2/SC(=S)N(CCC(=O)O)C2=O)cc1	697 NFkB inh 74 (no result: CFTR F508del cor) | 697 NFkB conf 75
COc1ccc(C(=O)N2CCN(c3ccc([N+](=O)[O-])c(-n4nc(C)cc4C)c3)CC2)cc1	none (no result: CFTR F508del cor)
CC1Cc2ccccc2N1S(=O)(=O)c1cccc(C(=O)N2CCN(c3ncccn3)CC2)c1 (stereo not drawn)	CFTR F508del cor 8.5 | 697 NFkB conf inactive
Cc1cccc(NC(=O)CSc2nnc([C@@H](N)Cc3ccccc3)o2)c1C	none (no result: CFTR F508del cor)
CNC(=O)c1cc(Oc2ccc(NC(=O)Nc3ccc(Cl)c(C(F)(F)F)c3)cc2)ccn1	697 NFkB inh 63 (no result: HIF activator) | 697 NFkB conf 59
c1ccc2c(c1)CCN(c1nc3cc4c(cc3s1)OCCO4)C2	none (no result: CFTR F508del cor) | 697 NFkB conf inactive
Cc1cccc(C)c1NC(=S)/C(=C(\[O-])c1cccs1)[n+]1ccccc1	none (no result: CFTR F508del cor)
Cc1cc(-c2nc(C)c(-c3nnc(SCC(=O)Nc4cc(Cl)cc(Cl)c4)n3C)s2)no1	none
COCCCNC(=S)Nc1ccc2nc3n(c(=O)c2c1)CCCCC3	697 NFkB inh 35.3 | 697 NFkB conf inactive
O=C(Cn1c(-c2ccccc2)c[n+]2ccsc12)c1ccc([N+](=O)[O-])cc1	none
COc1cc2c(cc1NC(=O)CSCC(=O)O)oc1ccccc12	697 NFkB inh 35.7 (no result: CFTR F508del cor) | 697 NFkB conf inactive
CCN=c1scc(-c2ccc(F)cc2)n1/N=C/c1ccccn1	none
NC(=O)CC(NC(=O)Cc1ccc(Cl)cc1)c1ccc(NCC2CC2)c([N+](=O)[O-])c1 (stereo not drawn)	none
COc1ccc(C(=O)Nc2cccc(OC)c2)cc1	none
CCc1ccc(/C=C2/SC(=S)N(CCC(=O)Nc3ccc(C(=O)O)cc3)C2=O)cc1	697 NFkB inh 77 | 697 NFkB conf 72
Cc1nn(Cc2ccccc2Cl)c(C)c1C(=O)Nc1nnc(C2CC2)s1	none (no result: CFTR F508del cor) | 697 NFkB conf inactive
CCCCC#Cc1ccc2c(c1)COc1c3ccccc3nn1-2	none
Cc1cc(C(=O)Nc2sc3c(c2C#N)CCC3)no1	none (no result: CFTR F508del cor)
Cc1cc(C(=O)CCl)c(C)n1-c1cccc([N+](=O)[O-])c1	697 NFkB inh 40 (no result: HIF activator) | 697 NFkB conf inactive
N#CCC(=O)N/N=C/c1cn(Cc2ccccc2C#N)c2ccccc12	none
COc1ccccc1-c1cc(C(F)(F)F)nc(S(=O)(=O)CCCC(=O)O)n1	none (no result: CFTR F508del cor)
N#C/C(=C\c1ccc([N+](=O)[O-])cc1)c1ccccn1	none
O=C1CCCCCN1C(=O)c1ccccc1	none (no result: Jurkat NFkB inh, HIF activator, 697 NFkB inh)
CN1C(=O)CC(c2ccco2)Sc2ccccc21 (stereo not drawn)	697 NFkB inh 38.9 (no result: CFTR F508del cor) | 697 NFkB conf 29.2
CC(C)Cn1c([N+](=O)[O-])nc2c1c(=O)[nH]c(=O)n2C	697 NFkB inh 37 | 697 NFkB conf 30
CC(C)C#Cc1cnc2c(c1)C(=O)N([C@@H](C)CO)C[C@H](C)[C@H](CN(C)C(=O)Cc1ccncc1)O2	none (no result: Jurkat NFkB inh, HIF activator, 697 NFkB inh)
O=C(C[C@@H]1CC[C@H]2[C@@H](COC[C@@H](O)CN2Cc2ccccc2F)O1)N[C@@H]1CCN(Cc2ccccc2)C1	none (no result: Jurkat NFkB inh, HIF activator, 697 NFkB inh)
Cc1ccc(/C=N/Nc2cc(C)nc(N3CCOCC3)n2)cc1	none
CN(C)C(=O)C[C@@H]1CC[C@@H](NC(=O)c2ccc(F)cc2)[C@H](CO)O1	none (no result: Jurkat NFkB inh, HIF activator, 697 NFkB inh)
CCOc1cc(/C=C2\CCC/C(=C\c3cc(Cl)c(O)c(OCC)c3)C2=O)cc(Cl)c1O	none (no result: CFTR F508del cor) | 697 NFkB conf inactive
